# Assay outcomes (PubChem BioAssay)
# TRPV1 agonist: human TRPV1 agonism; activation, % at 8.33 µM; Q8NER1; TRPV1-expressing cells, Fluo-8 calcium influx, agonist mode; AID 540275; hit rate 0.19% among 320,000; in the data active = activation above about 80%; inconclusive = between about 30% and that limit; also: 0% is about no effect
# Target sequence (Q8NER1 whole entry, looked up): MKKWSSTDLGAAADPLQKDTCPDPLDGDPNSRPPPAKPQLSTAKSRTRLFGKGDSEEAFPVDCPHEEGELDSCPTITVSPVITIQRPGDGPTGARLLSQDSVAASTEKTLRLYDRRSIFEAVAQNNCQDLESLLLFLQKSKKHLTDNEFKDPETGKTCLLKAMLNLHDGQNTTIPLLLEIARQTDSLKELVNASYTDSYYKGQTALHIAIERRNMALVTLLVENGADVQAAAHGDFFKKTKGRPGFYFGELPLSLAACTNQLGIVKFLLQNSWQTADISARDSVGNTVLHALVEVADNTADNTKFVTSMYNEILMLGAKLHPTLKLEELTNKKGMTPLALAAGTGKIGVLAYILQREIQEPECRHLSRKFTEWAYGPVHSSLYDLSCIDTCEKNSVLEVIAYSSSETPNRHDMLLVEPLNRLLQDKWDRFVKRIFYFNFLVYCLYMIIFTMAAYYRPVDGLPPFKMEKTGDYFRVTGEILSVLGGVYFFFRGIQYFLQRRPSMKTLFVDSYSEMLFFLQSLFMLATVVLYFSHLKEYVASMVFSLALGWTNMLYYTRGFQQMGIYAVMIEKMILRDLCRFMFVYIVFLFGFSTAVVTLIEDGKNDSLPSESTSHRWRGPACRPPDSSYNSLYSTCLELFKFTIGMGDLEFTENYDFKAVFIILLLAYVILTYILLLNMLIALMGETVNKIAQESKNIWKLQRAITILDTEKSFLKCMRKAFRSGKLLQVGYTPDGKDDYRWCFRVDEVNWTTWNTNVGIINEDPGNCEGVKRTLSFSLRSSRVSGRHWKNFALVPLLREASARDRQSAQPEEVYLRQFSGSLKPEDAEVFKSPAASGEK
#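 Cells expressing TRPV1 were dye-loaded with Fluo-8 and read kinetically: 10 s baseline, 3 min after compound (agonist portion), then 2 min after EC20 capsaicin (allosteric enhancer portion). Calcium-bound dye fluorescence at 480/520 nm.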
# TRPV1 potentiator: human TRPV1 potentiation | hit rate 0.02% among 320,000 | Q8NER1 | AID 540277 | TRPV1-expressing cells, Fluo-8 calcium influx, capsaicin EC20 potentiation | potentiation, % at 8.33 µM; in the data active = potentiation above about 80%; inconclusive = between about 30% and that limit; also: 0% is about no effect
#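 Cells expressing TRPV1 were dye-loaded with Fluo-8 and read kinetically: 10 s baseline, 3 min after compound (agonist portion), then 2 min after EC20 capsaicin (allosteric enhancer portion). Calcium-bound dye fluorescence at 480/520 nm.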
# Giardia kill: kills Giardia lamblia | Giardia lamblia trophozoite viability | activity change, % at 7.66 µM, hits read low | hit rate 0.15% among 340,000; in the data active = activity change below about -80%; inconclusive = between about -30% and that limit;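 also: parasites exposed to compound for two days anaerobically before the ATP read; % is scaled to controls: 0 for no effect and ±100 for the full control effect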
#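 Trophozoite viability was measured as ATP-dependent luminescence, read 15-30 min after reagent addition. Before that, parasites at 100 cells/well were exposed to compounds for 48 h, anaerobically, at 37 deg C.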
# ELG1 DNA repair: blocks ELG1-dependent DNA repair in HEK293T cells; HEK293T ELG1-luciferase reporter, luminescence, 16 h; DNA damage induced by 5-fluorouridine; Potency, µM (doses to about 46.1 µM), for the others: top-dose activity change, negative = inhibition, actives largely listed as inhibitors; hit rate 2.3% among 330,000; AID 504467; also: potency is read from the fitted curve at half-maximal effect; % is scaled to controls: 0 for no effect and ±100 for the full control effect; nearly all actives have a fitted effect of over 55% in size
#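 HEK293T cells expressing luciferase-tagged ELG1 (2,000/well) received 5-Fluorouridine plus compound or DMSO for 16 hr at 37 °C. Luciferase was read by ONE-Glo luminescence after 30 min at room temperature.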
# FUS suppressor: rescues growth of FUS-expressing yeast; Potency, µM (series often up to 76.6 µM), actives largely listed as activators; hit rate 0.24% among 390,000; S. cerevisiae FUS-expressing, growth rescue, OD600, 24 h;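 also: potency is read from the fitted curve at half-maximal effect; plate controls were DMSO vehicle for no effect and reference control for full effect; nearly all actives have a fitted effect of over 55% in size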
#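 Absorbance at 600 nm, taken 24hr after compound addition, measured rescue of FUS-yeast growth at 30C. Induction used 2% galactose with seeding at OD 0.005. Controls: CP55940 from 92uM final, DMSO only.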
# The depositor's hits bear a star; i = inactive; u = inconclusive; x = no result given; ! = a repeat was not active. Shown are actives, neighbours in structure and some others; about 2.3% of the full set was active somewhere. Unless noted, calls follow the shape of the dose curve; as a rule, active = well fitted curve in the direction sought with a large enough effect; inconclusive = small, poorly fitted or top-dose-only effect, or another doubt; inactive = no such curve, though single readings can be large; an effect the other way counts as inactive or inconclusive.
SMILES,TRPV1 agonist,TRPV1 potentiator,Giardia kill,ELG1 DNA repair,FUS suppressor
CCOC(=O)C(Cc1ccccc1)C(=O)Nc1cccc(C)c1 (configuration not stated),85*,-15,3,16%,i
CC(Oc1ccc(Cl)cc1Cl)C(=O)Nc1ccncc1 (configuration not stated),u,-6,-19,5.8µM*,i
CCc1ccc(NC(=O)CN2C(=O)C(c3ccc(F)cc3)=NC2(C)C)cc1,x,x,x,x,i
Cc1ccc(C(=O)NC(=S)Nc2cccc(NC(=O)c3ccccc3)c2)cc1[N+](=O)[O-],-1,4,17,u,i
COC(=O)c1cc(NC(=O)Cc2ccc(OC)c(OC)c2)cc(C(=O)OC)c1,u,-31,21,u,i
CCOC(=O)N/N=C/c1c(C)nn(-c2cccc(C(F)(F)F)c2)c1Cl,2,0,-21,18µM*,i
O=C(COc1ccc(Br)cc1CO)Nc1ccc(S(=O)(=O)N2CCCCC2)cc1,4,-5,-18,18µM*,i
Clc1ccccc1CSc1nc(NCCc2ccccc2)c2ccccc2n1,x,x,x,x,i
COc1cc(/C=N\NC(=O)C2COc3ccccc3O2)cc(OC)c1O (configuration not stated),88*,2,-12,0%,i
CNc1ccc(Br)cc(C(=O)/C=C/c2cccc(OC)c2OC)c1=O,-2,18,-4,u,i
Cc1ccc2nc(-c3ccccc3)cc(C(=O)NNC(=O)c3csc(N4CCOCC4)n3)c2c1,3,22,-3,6.5µM*,i
CC(C)n1c(CN(C)Cc2ccccc2)nc2c1c(=O)n(C)c(=O)n2C,0,3,11,4.1µM*,i
Cc1ccc(NC(=O)N2CCN(c3nnc(C)c4c(C)n(-c5ccc(Cl)cc5)nc34)CC2)c(C)c1,x,x,x,x,i
Cc1ccc(N2CCN(C(=O)Nc3cn(CC(C)C)c(=O)c4ccccc34)CC2)c(C)c1,x,x,x,x,i
COc1cc(-c2nc(Cn3nnc(C(=O)Nc4cccc(Cl)c4)c3C)c(C)o2)cc(OC)c1OC,x,x,x,x,i
Cn1c(=O)c(C(=O)COc2ccc(F)cc2Cl)c(N)n(Cc2ccccc2)c1=O,5,-1,-2,23µM*,i
O=C(COC(=O)c1cccc2c1C(=O)c1ccccc1C2=O)NC1CCCCC1,19,3,-8,u,i
Cc1nc(C)c(-c2ccc(SCC(=O)Nc3ccc(C)c(Cl)c3)nn2)s1,8,2,0,15%,i
Cc1cc(C(C)(C)C)cc(CN2CCN(S(=O)(=O)c3cccs3)CC2)c1O,x,x,x,x,i
O=C(NCc1nc2ccccc2[nH]1)C1=C[C@@H](c2ccc(C(F)(F)F)cc2)C[C@@H](OCc2ccc(CO)cc2)O1,x,x,-2,x,32µM*
COc1ccc(CCNC(=O)CCCOc2cccc(C)c2C)cc1OC,83*,13,8,u,i
COc1cccc(C(=O)NCC2OCCc3ccccc32)c1 (configuration not stated),x,x,x,x,i
CCCOc1cccc(-c2cc(-c3n[nH]c(=S)n3CC)c3ccccc3n2)c1,x,x,14,-16%,u
CCN(CC)CCCN(Cc1cc2cc3c(cc2[nH]c1=O)OCO3)C(=S)Nc1ccc(OC)cc1,0,1,32,-2%,i
COc1cccc(CNc2ccccc2O)c1OCc1ccccc1F,16,-4,-4,u,20µM*
SMILES,TRPV1 agonist,TRPV1 potentiator,Giardia kill,ELG1 DNA repair,FUS suppressor
COc1ccc(CCNC(=S)N2CCC(C(=O)c3ccc(F)cc3)CC2)cc1OC,10,-10,u,9.2µM*,i
Cc1ccc(NC(=O)C2CCN(S(=O)(=O)c3c(C)noc3/C=C/c3ccco3)CC2)nc1,4,-3,-14,15µM*,x
O=C(NCc1ccc(F)cc1)Nc1ccc(Cl)cc1,80*,-11,-6,u,i
O=[N+]([O-])c1cccc(COc2ncnc3cc([N+](=O)[O-])ccc23)c1,1,26,-15,10µM*,i
Cc1ccc(NP(=O)(c2ccc(N(C)C)cc2NC(=O)c2cccs2)N2CCOCC2)cc1Cl (configuration not stated),24,-2,11,16µM*,4µM*
O=C(Nc1ccc(Cl)cc1)N1CCC(c2nc(-c3ccccc3Cl)no2)CC1,6,-8,-1,13µM*,i
CCOC(=O)/C(=C/C=C1\Sc2ccccc2N1CC)C(C)=O,u,-1,5,u,i
Cc1cccc2nc(-c3cccnc3)c(NCCC(C)C)n12,u,-9,-1,5%,i
Clc1ccc2nc(C3CCN(Cc4nnnn4C4CCCCC4)CC3)[nH]c2c1,-1,-7,-1,u,i
CC(C)C(=O)NC(c1ccco1)c1ccc2cccnc2c1O (configuration not stated),-1,-4,6,2.9µM*,i
COc1ccc(Cn2c(O)c(/C=N/NC(=O)c3cccnc3)c3ccccc3c2=O)cc1,u,23,17,18µM*,u
C#CCOCCOCCOCCNc1nc(N2CCN(C(=O)CCCCCCCCCCNC(=O)[C@@H](CCSC)n3cc(CCO)nn3)CC2)nc(N2CCN(C(=O)CCCCCCCCCCNC(=O)[C@H]([C@@H](C)CC)n3cc(CCCCN=C(N)N)nn3)CC2)n1,1,-21,-8,u,8.9µM*
CC(C)C(=O)N1CCN(c2ccc(NC(=O)c3cccs3)cc2)CC1,5,-6,-10,u,i
CSc1ccc(CCNC(=O)c2cc3cc(S(=O)(=O)N4CCCCC4)ccc3n2C)cc1,x,x,x,x,i
COc1ccc(C(=O)Nc2ccc3[nH]ccc3c2)cc1OC,x,x,-16,x,i
O=C(N/N=C/c1ccc(Cl)cc1)c1n[nH]c2c1CCCC2,u,-16,2,u,i
Cc1ccsc1CN(Cc1ccco1)C(=O)c1ccc(Cl)cc1,x,x,x,x,i
O=C(Nc1nccs1)c1ccc(Cl)c(S(=O)(=O)N2CCOCC2)c1,19,-11,-3,21µM*,i
Cc1nn(CC(=O)Nc2ccc3c(c2)OCO3)c(C)c1Cl,2,u,2,25%,i
CCOC(=O)c1ccc(NC(=O)N2CCN(c3cccc(OC)c3)CC2)cc1,99*,-20,-11,u,i
O=C(NC1CCN(Cc2ccc(Cl)cc2Cl)CC1)c1ccccc1,-2,7,-4,13µM*,i
CCN(CC)CCCNC(=O)c1cn(C)c2ccc(S(=O)(=O)N3CCOCC3)cc2c1=O,x,x,x,x,i
COC(=O)c1cccc(S(=O)(=O)N(Cc2ccco2)Cc2cc3cc(OC)c(OC)cc3[nH]c2=O)c1,-2,6,1,23µM*,i
CC(C)OCCCNC(=O)c1c(N)n(/N=C/c2ccccn2)c2nc3ccccc3nc12,2,-5,29,7.3µM*,i
O=C(CN(c1ccc(F)cc1)S(=O)(=O)c1ccc2c(c1)OCCO2)Nc1ccccc1,-8,12,0,21µM*,i
CCOC(=O)/C(C#N)=C\c1c(OCC)n(CC)c2ccccc12,23,-11,-2,u,i
Cc1cccc(N2CCN(C(=O)C3CCN(c4ncnc5c4nc4n5CCCCC4)CC3)CC2)c1C,8,8,-1,u,32µM*!
COC(=O)[C@@]1(Cc2ccc(F)cc2)[C@H]2c3cc(C(=O)N(C)C)n(CC4CC4)c3C[C@H]2CN1C(=O)c1ccccc1,x,x,x,x,25µM*
